Compounds without any hit were thinned out: in the full panel of roughly 83,000, 20% have a hit.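 Each cell line was grown in a 96-well plate and treated with one concentration of compound for 48 hours. Values below 10 were considered active.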 Unmarked numbers belong to inactive results. Activity calls are given as the source filed them.
Assays:
Experiment in all cases: NCI-60 one-dose screen, 48 h (100 = growth as untreated, 0 = no growth, -100 = all killed)
Settings in all cases: 10 µM unless noted
SR leukemia = tested on: SR leukemia
RPMI-8226 leukemia = tested on: RPMI-8226 leukemia
OVCAR-8 ovarian = tested on: OVCAR-8 ovarian
OVCAR-5 ovarian = tested on: OVCAR-5 ovarian
SK-OV-3 ovarian = tested on: SK-OV-3 ovarian
IGROV1 ovarian = tested on: IGROV1 ovarian
OVCAR-3 ovarian = tested on: OVCAR-3 ovarian
HS 578T breast = tested on: HS 578T breast
NCI/ADR-RES ovarian = tested on: NCI/ADR-RES ovarian
T-47D breast = tested on: T-47D breast
BT-549 breast = tested on: BT-549 breast
MDA-MB-435 melanoma = tested on: MDA-MB-435 melanoma
SW-620 colon = tested on: SW-620 colon
MCF7 breast = tested on: MCF7 breast
HCT-116 colon = tested on: HCT-116 colon
HCC-2998 colon = tested on: HCC-2998 colon
KM12 colon = tested on: KM12 colon
OVCAR-4 ovarian = tested on: OVCAR-4 ovarian

Row | Compound | growth (SR leukemia) | growth (RPMI-8226 leukemia) | growth (OVCAR-8 ovarian) | growth (OVCAR-5 ovarian) | growth (SK-OV-3 ovarian) | growth (IGROV1 ovarian) | growth (OVCAR-3 ovarian) | growth (HS 578T breast) | growth (NCI/ADR-RES ovarian) | growth (T-47D breast) | growth (BT-549 breast) | growth (MDA-MB-435 melanoma) | growth (SW-620 colon) | growth (MCF7 breast) | growth (HCT-116 colon) | growth (HCC-2998 colon) | growth (KM12 colon) | growth (OVCAR-4 ovarian)
1 | Cc1c2c(cc3c1[nH]c1ccccc13)C=NCC2 | 64.1% | 87% | 94.1% | 98.3% | 96.5% | 105% | 101% | 99.1% | 85.6% | 73.7% | 79.6% | 94.9% | 97% | 60.8% | 71.1% | 96.8% | 87% | 
2 | O=[N+]([O-])c1ccc(N=Nc2c(NNc3ccc([N+](=O)[O-])cn3)cc(S(=O)(=O)O)c3ccccc23)nc1 | 47.2% | 90% | 67.5% | 91.4% | 78% | 84.9% | -5.33% (active) |  | 79.5% | 90.9% | 81.7% | 90% | 83.1% | 85.9% | 69.6% | 87.1% | 87.6% | 
3 | CCCCCCCCCCCCCCCCCC(=O)[O][Sn]([CH2]CCC)([CH2]CCC)[CH2]CCC | 15.8% | -30.8% (active) | -57% (active) |  | -96.2% (active) | -88.7% (active) | -100% (active) | -8.64% (active) | -86.6% (active) | -78.9% (active) | -94.3% (active) | -87.2% (active) |  | -93.1% (active) | -96.2% (active) | -99.1% (active) | -96.2% (active) | -98% (active)
4 | Cc1cc(-c2ccc(N=Nc3c(S(=O)(=O)O)cc4cc(S(=O)(=O)O)cc(O)c4c3O)c(C)c2)ccc1N=Nc1c(S(=O)(=O)O)cc2cc(S(=O)(=O)O)cc(O)c2c1O | 148% | 114% | 99.5% |  | 88.9% | 80.6% | 120% | 78.6% | 108% | 92.2% | 108% | 103% | 114% | 101% | 109% | 106% | 114% | 103%
5 | Cc1ccc(C)c(NC(=O)c2sc3c(=O)[nH]cnc3c2C)c1 | 15.8% | 87.7% | 98.2% | 127% | 101% | 79.8% | 70.7% | 78.9% | 58% | 86.9% | 80.2% | -36% (active) | 42.8% | 62.8% | 68.3% |  | 46.2% | 
6 | COc1cccc(C2C(C#N)=C(N)Oc3cc4c(cc32)OCO4)c1 (stereo not drawn) | 17.8% | 23.8% | 24.9% | 31.1% | 0.748% (active) | 21.6% | -38.6% (active) | 27.8% | 5.77% (active) | 59.9% | 24% | -12.3% (active) | 26.9% | 13.2% | 5.12% (active) | 21.8% | 0.487% (active) | 
7 | O=C(C(=O)N1CCCC1)c1cn(CCCn2cc(C(=O)C(=O)N3CCCC3)c3cc(Br)ccc32)c2ccc(Br)cc12 | 65.9% | 76.8% | 59.6% |  | 90.4% | 67.9% | 60% | -9.76% (active) | 51% | 70.8% | 84.7% | 74.3% | 85.5% | 61.6% | 58.6% | 81.6% | 86.2% | 5.38% (active)
8 | CSC1=N/C(=C\c2cccc(OCc3ccc(Cl)cc3)c2)C(=O)N1 | 80.9% | 67.7% | 86.1% |  |  | 86.7% | 84.2% | 104% | 79% | 59.4% | 88.1% | 80.6% | 88.1% | 83% | 88.8% | 93% | 79.8% | 56.9%
9 | Cc1c(C(=O)Nc2ccccc2F)sc2c(=O)[nH]cnc12 | 28.5% | 96.7% | 97% | 123% | 97.5% | 76.4% | 93.7% | 98.2% | 66.2% |  | 85.3% | 6.84% (active) | 76.8% | 76.9% | 88.6% | 93.2% | 61.8% | 
10 | C#CCNc1nc(NCCNC(=O)CCl)nc(N(C)CCCCc2ccccc2)n1 | 62.1% | 89.2% | 101% | 109% | 101% | 78.9% | 94.3% | 94.2% | 102% | 93% | 76.3% | 98.7% | 97.9% | 86% | 79.1% | 108% | 99.1% | 
11 | COc1cc(Nc2ncccc2/C=C/C(=O)c2cc(OC)c(OC)c(OC)c2)cc(OC)c1OC | 9.53% (active) | 52.1% | 71.4% | 102% | 97.4% | 87.1% | 91.9% | 99.5% | 79.4% | 34.1% | 100% | 61.4% | 71.9% | 9.35% (active) | 60.6% | 93.5% | 71.1% | 
12 | CCN(CC)c1ccc(/C=N/NC(=O)C[N+](C)(C)C)cc1 | 16.6% | 92% | 111% | 99.1% |  | 115% | 110% | 110% | 103% | 101% | 103% | 110% | 101% | 96.9% | 102% | 104% | 102% | 
13 | C=CCOc1ccc2c(C)cc(=O)oc2c1 | 128% | 93.8% | 103% | 113% | 117% | 113% | 105% |  | 104% | 105% | 109% | 98.3% | 109% | 98.2% | 105% | 100% | 105% | 
14 | N=C(N)c1ccc(-c2ccc(-c3cccs3)s2)cc1F | -23.8% (active) | -48.1% (active) | -44.4% (active) |  | -100% (active) | -70.6% (active) | -77.2% (active) | -28.1% (active) | -57.4% (active) | -63.7% (active) | -80.6% (active) | -81.5% (active) | -62.8% (active) | -68.5% (active) | -47.2% (active) | -81.2% (active) | -76.8% (active) | -59.1% (active)
15 | COc1cc([N+](=O)[O-])cc(OC)c1OC | 102% | 96% | 109% | 129% | 118% | 100% | 108% | 107% | 114% | 112% | 108% | 117% | 105% | 96.5% | 113% |  | 108% | 
16 | CC1=C(/C=C/C(C)=C/C=C(C(=O)O)\C(C)=C\C(=O)O)C(C)(C)CCC1 | 95.7% | 92% | 99.4% | 97% | 103% | 99.2% | 110% | 105% | 102% | 101% | 100% | 116% | 108% | 93.8% | 105% | 108% | 110% | 
17 | C[N+](C)(C)CC(=O)N/N=C\c1ccco1 | 81.2% | 103% | 102% | 97% | 103% | 104% | 114% | 99.4% | 111% | 97.7% | 104% | 107% | 98.9% | 88.6% | 101% | 110% | 96.8% | 
18 | C=C(c1ccc(C(=O)NCCCn2ccnc2)cc1)c1cc2c(cc1C)C(C)(C)CCC2(C)C | -27.2% (active) | 22.7% | 40% |  | 4.17% (active) | 7.28% (active) | 25.7% | 59.7% | 5.05% (active) | -16.9% (active) | 39.7% | -27% (active) | 16.5% | 35.5% | -59% (active) | 26.8% | 24.5% | 37%
